MCF10A rereplic: inducers of DNA re-replication in MCF 10A breast cells | MCF 10A DNA re-replication, Hoechst nuclear intensity, 48 h | Potency, µM (series often up to 46.1 µM), actives largely listed as activators | 350,000 compounds, 2.9% hits | AID 624296; note: nearly all actives have a fitted effect of over 50% in size
PINK1 modulator: modulators of PINK1 expression. PINK1 immunofluorescence, high-content cytometry, 24 h. Potency, µM (series often up to 76.6 µM), most hits filed as activators. 410,000 compounds, 0.2% hits. AID 624263; active = well fitted activation curve with a large enough effect; inconclusive = small, poorly fitted or top-dose-only effect; cell line not stated here; note: nearly all actives have a fitted effect of over 65% in size
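Stable cell line treated 24 h with compounds at 5 concentrations (CCCP controls), then fixed and immunostained for PINK1 plus nuclear and cell stains; PINK1 immunofluorescence quantified by laser-scanning microplate cytometry.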
KB-V1 MDR tox: kills drug-selected multidrug resistant KB-V1 cells; KB-V1 MDR cells viability, CellTiter-Glo, 72 h; Potency, µM (titrated, usually from 46.1 µM), usual class: cytotoxic; 400,000 compounds, 3.4% hits; note: nearly all actives have a fitted effect of over 60% in size
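Following 72 h at 37 degrees C with compound, KB-V1 cell viability was read by CellTiter-Glo luminescence, medium being phenol-red-free DMEM plus 10% FBS; concentration-response parameters came from normalized, curve-fitted qHTS data.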
KB-3-1 cytotox: kills parental KB-3-1 adenocarcinoma cells; KB-3-1 viability, CellTiter-Glo ATP luminescence, 72 h; Potency, µM (series often up to 46.1 µM), hits mostly cytotoxic; 400,000 compounds, 1.4% hits; AID 1347075; note: nearly all actives have a fitted effect of over 60% in size
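Screening of KB-3-1 cells (DMEM, 10% FBS, phenol-red free) ran from lowest to highest compound concentration; after 72 h at 37 °C viability was read luminescently and curves fitted.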
SW480 rereplic: DNA re-replication induction in SW480 cells. SW480 DNA re-replication, Hoechst DNA content imaging, 48 h. Potency, µM (highest dose often 46.1 µM), usual class: activators. 340,000 compounds, 1.8% hits. AID 624297; note: nearly all actives have a fitted effect of over 55% in size
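First, 250 cells per well were seeded. Next, compound or vehicle (23 nL) was pinned in, plates sat 48 hr at 37 C. Finally Hoechst was added for 40 min before fluorescence scanning.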
Each line names hits and unclear results; the compound was inactive in the other large screens; ! = not active in a repeat. Hits are enriched below; roughly 6.7% of the tested compounds scored in any of these assays. Unless noted, calls come from the whole dose curve; as a rule, active = well fitted curve in the direction sought with a large enough effect; inconclusive = small, poorly fitted or top-dose-only effect, or another doubt; inactive = no such curve, though single readings can be large; an effect the other way counts as inactive or inconclusive.

Cc1ccc(NC(=O)c2ccc(S(=O)(=O)NCc3ccco3)cc2)nc1	MCF10A rereplic inconclusive, KB-V1 MDR tox inconclusive, KB-3-1 cytotox 20.6µM, SW480 rereplic 20.6µM
CC(C)(C)C(=O)Cn1c(=N)n(Cc2ccccc2)c2ccccc21	MCF10A rereplic 18µM, KB-V1 MDR tox inconclusive, KB-3-1 cytotox inconclusive, SW480 rereplic inconclusive
C=CCN1C(=O)/C(=C\c2ccc(OC(=O)c3ccco3)c(OC)c2)SC1=S	none
Cc1ccc(CNC(=O)N2CCN(c3ccc(C)cc3)CC2)cc1	MCF10A rereplic inconclusive
Cc1ccccc1OCC(=O)Nc1nnc(-c2ccncc2)s1	SW480 rereplic inconclusive
CC(C)CCNC(=O)c1cc(S(=O)(=O)N2CCC3(CC2)OCCO3)ccc1F	KB-V1 MDR tox inconclusive (no result: MCF10A rereplic, SW480 rereplic)
O=C(OCc1ccccc1)N1CCC2CC1c1c2cccc1N1CCOCC1 (configuration not stated)	none (no result: MCF10A rereplic, SW480 rereplic)
Cc1oc2c(CN3CCCC3)c(O)ccc2c(=O)c1-c1ccc(Br)cc1	none (no result: PINK1 modulator)
FC(F)(F)c1cc(Cl)c2nc(-c3ccc(Cl)cc3)c(Cc3ccsc3)n2c1	KB-3-1 cytotox 11.6µM (no result: MCF10A rereplic, SW480 rereplic)
Cc1cc(C)c(NC(=O)CN(C2CCCCC2)C2CCCCC2)c(C)c1	MCF10A rereplic 3.7µM, KB-V1 MDR tox inconclusive, SW480 rereplic 1.8µM
CN(Cc1ccccc1)C(=O)c1ccc2c(c1)N(Cc1ccc(Cl)cc1)C(=O)c1ccccc1S2=O (configuration not stated)	KB-V1 MDR tox inconclusive, KB-3-1 cytotox 16µM (no result: MCF10A rereplic, SW480 rereplic)
COc1cc(-c2cnc3ccccc3c2)cc2c1OCCN(C(=O)CCC(=O)c1ccc(F)cc1)C2	none (no result: MCF10A rereplic, KB-V1 MDR tox, KB-3-1 cytotox, SW480 rereplic)
Cc1ccc(S(=O)(=O)N(C)Cc2ccc(C(=O)N/N=C/c3ccc(OC(F)F)cc3)cc2)cc1	MCF10A rereplic inconclusive, KB-V1 MDR tox 16µM
CCc1ccc(NC(=O)Nc2ccccc2OCc2cc(=O)n3ccccc3n2)cc1	none (no result: MCF10A rereplic, KB-V1 MDR tox, KB-3-1 cytotox, SW480 rereplic)
COc1ccccc1NC(=O)Nc1ccc2c(c1)CCC2	none
Nc1ccccc1C(=O)NNC1=C(C(=O)C(F)(F)F)CCC1	KB-3-1 cytotox inconclusive, SW480 rereplic inconclusive
COc1cccc(NC(=O)c2ccccc2)c1	none
Cc1cc(S(=O)(=O)NCc2ccccc2)ccc1OCC(=O)NCc1ccccn1	KB-V1 MDR tox inconclusive
CC(=O)N1CCc2cc(Br)cc(S(=O)(=O)CCC(=O)Nc3ccc(C)cc3Cl)c21	none (no result: MCF10A rereplic, SW480 rereplic)
Cc1cc2cc(C#N)c(NCCNC(=S)NCCCN3CCOCC3)nc2cc1C	MCF10A rereplic 21µM, KB-V1 MDR tox inconclusive, SW480 rereplic 16µM
Cc1cc(C)n(-c2ccc(C(=O)Nc3nnc(C)s3)cc2)n1	none
CCc1ccc(Nc2nnc(SCC(=O)Nc3cccnc3Cl)s2)cc1	KB-V1 MDR tox 16.4µM
CCc1ccc(OCCCC(=O)Nc2cccc(C(=O)O)c2)cc1	SW480 rereplic 23µM
CCOC(=O)c1cnc2ccc(OC)cc2c1NCc1ccccc1	KB-V1 MDR tox 3.66µM
COc1cc(Cn2c(=O)sc3ccccc32)ccc1OC(C)C	none (no result: MCF10A rereplic, SW480 rereplic)
CCc1ccc(NC(=O)Cn2c(=O)n(-c3ccc(OC)cc3)c(=O)c3ccc(C(=O)NCc4ccc(C)cc4)cc32)cc1	none (no result: MCF10A rereplic, KB-V1 MDR tox, KB-3-1 cytotox, SW480 rereplic)
CN1CCN(Cc2cn(C)nc2-c2ccccc2F)CC1c1ccccc1 (configuration not stated)	KB-3-1 cytotox inconclusive
CCOC(=O)c1c2c(n(-c3ccc(OC)cc3)c1C)C(=O)C(=O)c1ccccc1-2	MCF10A rereplic 3.26µM, KB-V1 MDR tox inconclusive, KB-3-1 cytotox inconclusive, SW480 rereplic 5.8µM
COc1ccccc1NC(=O)CSc1nnc(Cc2cccn2C)n1CCc1ccccc1	none
COc1ccc(CNC(=O)COc2cc(=O)n(C)c3ccccc23)cc1	KB-V1 MDR tox inconclusive
Cc1c(Cl)cccc1NS(=O)(=O)c1ccccc1	KB-V1 MDR tox 18.4µM
CN(C)CCOC(=O)CCCCCCCCC(=O)OCCN(C)C	SW480 rereplic 3.7µM
CN1C(=O)/C(=C\c2ccc(N(C)C)cc2)OC1=S	PINK1 modulator 31.6µM, SW480 rereplic inconclusive
Nc1cc(-c2ccc(Cl)cc2)nn1-c1ccccc1	none
O=c1c(Cl)c(NCc2ccccc2Cl)cnn1C12CC3CC(CC(C3)C1)C2	MCF10A rereplic inconclusive, PINK1 modulator inconclusive, KB-V1 MDR tox 18µM, KB-3-1 cytotox inconclusive, SW480 rereplic inconclusive
COC(=O)[C@@]1(Cc2ccc(F)cc2)[C@H]2c3cc(C(=O)N(C)C)n(Cc4ccsc4Br)c3C[C@H]2CN1C(=O)c1ccccc1	KB-V1 MDR tox 20.6µM, KB-3-1 cytotox inconclusive (no result: MCF10A rereplic, SW480 rereplic)
CCC1C(=O)NCCN1Cc1ccc2c(c1)CN(Cc1ccc(OC)cc1OC)CCO2 (configuration not stated)	none (no result: MCF10A rereplic, KB-V1 MDR tox, KB-3-1 cytotox, SW480 rereplic)
CCN(CC)c1ccc(C2C(C(=O)OC(C)C)C(=O)CC(C)(O)C2C(=O)OC(C)C)cc1 (configuration not stated)	KB-V1 MDR tox 18.4µM
COc1ccc(-c2ccccc2[C@H]2[C@@H]3C=CC[C@@H](C)[C@@H]3C(=O)N2Cc2ccccc2)cc1	MCF10A rereplic 23.1µM, SW480 rereplic inconclusive
Cc1ccc2nc(-c3ccccc3)cc(C(=O)N3CCc4ccccc4C3)c2c1	MCF10A rereplic inconclusive
O=C(c1cc(-c2ccccc2)nc2ccccc12)N1CCc2ccccc2C1	KB-V1 MDR tox 18µM, KB-3-1 cytotox inconclusive
CCC(=O)N1CCc2cc(Br)cc(S(=O)(=O)CCC(=O)NCc3ccc(F)cc3)c21	none (no result: MCF10A rereplic, SW480 rereplic)
Cc1ccc(S(=O)(=O)Nc2ccccc2CNc2ccc(Br)cn2)cc1	MCF10A rereplic inconclusive, PINK1 modulator 16µM, KB-V1 MDR tox 5.8µM, KB-3-1 cytotox 23µM, SW480 rereplic inconclusive
COc1cccc(/C=C2/Sc3ccc(C(=O)NCCN4CCCCCC4)cc3NC2=O)c1	MCF10A rereplic 21µM, SW480 rereplic inconclusive
Cn1sccc1=O	SW480 rereplic 1.6µM
CCN(CC)CCOc1ccc(Cc2ccccc2)cc1	MCF10A rereplic 24µM (no result: PINK1 modulator, KB-V1 MDR tox, KB-3-1 cytotox)
